Screening results deposited in PubChem BioAssay by several laboratories.
Only some compounds are listed: those with a hit (about 3.9% of all), similar ones and a draw of the others.
Cardio protect = protects H9c2 cardiomyocytes from peroxide injury; H2O2 injury protection, ATPLite, 2 h; protection from H2O2 cell death, % at 20 µM; actives 0.63% (n = 360,000);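 active means compounds giving at least 50% protection of heart cells from peroxide-induced death in the single-dose screen, raw or plate-pattern-corrected value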
NTR1 agonist = agonists of human neurotensin receptor NTR1; P30989; NTR1-U2OS beta-arrestin-GFP spot imaging, agonist mode; activation, % at 20 µM; actives 0.17% (n = 330,000); AID 493036;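 active means activation at or above 40% of the spot to cytoplasm intensity ratio, with at least 20 cells analyzed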
Target sequence (P30989 whole entry, looked up): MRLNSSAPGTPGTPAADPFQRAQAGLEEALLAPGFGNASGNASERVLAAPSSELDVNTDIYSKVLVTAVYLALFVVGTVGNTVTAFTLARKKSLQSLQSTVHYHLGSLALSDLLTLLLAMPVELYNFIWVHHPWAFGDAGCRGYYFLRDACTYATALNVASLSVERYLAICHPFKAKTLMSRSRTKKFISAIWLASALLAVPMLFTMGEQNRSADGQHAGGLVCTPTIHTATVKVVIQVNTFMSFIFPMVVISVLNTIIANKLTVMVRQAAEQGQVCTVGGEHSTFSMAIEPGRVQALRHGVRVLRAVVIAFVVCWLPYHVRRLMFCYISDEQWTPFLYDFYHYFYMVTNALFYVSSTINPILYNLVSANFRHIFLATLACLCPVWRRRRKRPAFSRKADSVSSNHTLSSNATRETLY
SUMO HTRF inh = SUMOylation inhibition; HTRF SUMOylation assay, SAE1/SAE2 + UBC9, in vitro; actives 0.36% (n = 290,000); inhibition, % at 35 µM; AID 2006; P63279; in the data active means inhibition above about 50%, passing the limit was not always enough
ALR H2O2 inh = human ALR oxidase inhibition via reduced H2O2. AID 485317. inhibition, % (no concentration beside the values). purified ALR, DTT oxidation, H2O2 HRP-luminol luminescence. actives 3.8% (n = 290,000);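 active means mean replicate inhibition above about 79%, with every replicate also reaching it, limit read from the data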
Each line names hits and unclear results; the compound was inactive in the other large screens.

COc1ccc(/C=N/NC(=O)c2nnn(-c3nonc3N)c2-c2cccc(OC)c2)cc1	none
C=CCn1c(SCC(=O)Nc2ccccc2C)nc(O)cc1=O	ALR H2O2 inh 91.8
C=CCn1c(COc2ccccc2)nnc1SC(C)C(=O)N/N=C/c1cc(Cl)ccc1O (configuration not stated)	Cardio protect 66.6
CCN(CC(=O)Nc1c(F)cccc1F)C(=O)Cc1ccsc1	none (no result: SUMO HTRF inh)
Cc1cccc(C(=O)NC(=S)Nc2ccccc2C(F)(F)F)c1	none
COc1ccc(-n2c(SCC(=O)Nc3ccccc3)nnc2-c2ccoc2C)cc1	ALR H2O2 inh 96 (no result: SUMO HTRF inh)
Cc1cc(C)cc(OCC(=O)OCC(=O)NCc2ccco2)c1	none
Cc1ccc2c(CC(=O)NNC(=O)c3ccccc3)coc2c1	none
Cc1onc(-c2ccccc2Cl)c1C(=O)N/N=C(\N)COc1ccc(Cl)cc1	Cardio protect 60
CCCC1=Nc2cc(C(=O)N3CCC(C(N)=O)CC3)ccc2Sc2ccccc21	none
COC(=O)c1cccc(NC(=O)CSc2nc3cccnc3n2C)c1	ALR H2O2 inh 98
CN(C)c1ccc(-c2nc3ccccc3n2C)cc1	ALR H2O2 inh 91
COc1cc(NC(=O)c2ccco2)c(OC)cc1NC(=O)Nc1cccc(Cl)c1	Cardio protect 65
CC1CCCC(C)N1/N=C/c1ccc(C(=O)O)cc1 (configuration not stated)	none
CC(C)c1ccc(NC2CCCN(C(=O)c3n[nH]c4c3CCC4)C2)cc1 (configuration not stated)	ALR H2O2 inh 99
COc1ccc(-c2nc(CS(=O)CC(=O)NCC3CCCO3)c(C)o2)cc1 (configuration not stated)	ALR H2O2 inh 98.4
COc1ccc(C(=O)c2cn[nH]c2-c2cc(Cl)ccc2O)cc1	none
CCOc1cc(C2C(C#N)=C(N)Oc3n[nH]c(-c4ccccc4)c32)ccc1O (configuration not stated)	ALR H2O2 inh 97
COc1cc(C=NNC(=O)c2ccccc2-n2cccc2)ccc1O	ALR H2O2 inh 99 (no result: SUMO HTRF inh)
Cc1ccccc1-c1nc(C#N)c(N2CCCCC2)o1	none
COc1cc(OC)cc(-n2nnnc2SCC(=O)N2CCCC2)c1	none
COc1cc(/C=N/NC(=O)c2cccc(NC(=O)c3ccccc3)c2)ccc1O	ALR H2O2 inh 98.2
Cc1nn(Cc2ccc(C(=O)O)o2)c(C)c1[N+](=O)[O-]	none
CCc1ccc(Oc2nnnn2-c2ccc(C(N)=O)cc2)cc1	none
Cc1nc2sccn2c(=O)c1S(=O)(=O)Nc1ccc(N2CCOCC2)cc1	none (no result: NTR1 agonist, SUMO HTRF inh, ALR H2O2 inh)
CCC(C)Sc1cc(C)c(C#N)c2nc3ccccc3n12 (configuration not stated)	none (no result: ALR H2O2 inh)
CC(C)n1nc(C(=O)OCC(=O)c2c[nH]c3ccccc23)c2ccccc2c1=O	Cardio protect 62
COc1ccc(-n2c(SCC(=O)Nc3nccs3)nnc2-c2ccc(Cl)cc2)cc1	none (no result: NTR1 agonist, SUMO HTRF inh, ALR H2O2 inh)
CCC(C)c1c(O)nc(SCC(=O)N2CCCCC2)[nH]c1=O (configuration not stated)	none
COc1cccc(NC(=O)c2cccc(Cl)c2)c1	none (no result: SUMO HTRF inh, ALR H2O2 inh)
COc1ccc(OC)c(N2C(=O)CC(C(C)c3ccccc3)C2=O)c1 (configuration not stated)	none
COc1ccc(CNC(=O)CS(=O)(=O)Cc2nc(-c3cccc(OC)c3)oc2C)cc1	ALR H2O2 inh 91
CCc1sc(C(=O)Nc2nc(-c3ccccn3)cs2)cc1C	Cardio protect 51.4 (no result: SUMO HTRF inh)
CCNC(=S)N1CCNC(=O)C1CC(=O)OC (configuration not stated)	none
CC(C)n1c(-c2ccc(N(C)C)cc2)nc2ccccc21	ALR H2O2 inh inconclusive
COC(=O)c1ccc(NC(=O)c2ccc(C)cc2)o1	ALR H2O2 inh 98
Cc1ccc(NC(=O)CSC2=NCCN2)cc1	none
COc1ccc(NC(NC(=O)c2cccnc2)C(Cl)(Cl)Cl)cc1 (configuration not stated)	ALR H2O2 inh 99
Nc1nonc1-n1nnc(C(=O)N/N=C/c2ccccc2)c1CN1CCc2ccccc21	none (no result: ALR H2O2 inh)
C[C@@]12C(=O)OC(=O)[C@]1(C)C1CCC2O1	Cardio protect 67.0 (no result: SUMO HTRF inh)
Nc1ccc2nc(-c3ccc(Cl)cc3)[nH]c2c1	ALR H2O2 inh 99
CCc1c(O)nc(SCC(=O)Nc2ccc(C)cc2)n(C2CCCCC2)c1=O	ALR H2O2 inh 98
Cc1ccc(CNC(=O)C2CCN(S(=O)(=O)c3c(C)noc3/C=C/N(C)C)CC2)cc1	none
CCOc1ccc(N2C(=O)CC(N3CCc4ccccc43)C2=O)cc1 (configuration not stated)	none
CCSc1nnc(NC(=O)c2cccc(S(=O)(=O)N(C)c3ccc(C)cc3)c2)s1	ALR H2O2 inh 98
